Values joined by “and” are separate entries in the source; they are usually repeats but may differ in a detail not shown here. Equal values may be shown once. Among all 5,500 compounds or so, about 2,000 (36%) were called active. Inconclusive results (about 18%) are left out. Cut-off read from the data, not from the text of the source: active = normalized growth mostly below about 0.91 (no sharp cut-off); inconclusive = no clear call, values can overlap the other calls; inactive = mostly above about 0.92. This is one part of the list.
Assay: chemical genetic growth profiling, strain panel (AID 1159580);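 note: tested at 20 µM; growth read once vehicle control cultures reached saturation at 30 °C; 1 = growth at the plate median or of vehicle wells; lower values mean less growth of the strain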
Conditions: S. cerevisiae deletion strains, growth OD

Measured: normalized growth

CC1CCC2(OC1)OC1CC3C4CCC5C[C@@H](O)CCC5(C)C4=CCC3(C)C1[C@@H]2C (stereo partly drawn)
inactive: locus YAL021C, strain ccr4, active compounds read low 1 | locus YAL026C, strain drs2, active compounds read low 0.999 | locus YAL030W, strain snc1, active compounds read low 1.02 | locus YBL061C, strain skt5, active compounds read low 1.01 | locus YBR009C, strain hhf1, active compounds read low 1.01 | locus YBR021W, strain FUR4, active compounds read low 1.13 | locus YBR023C, strain chs3, active compounds read low 1.01 | locus YBR171W, strain sec66, active compounds read low 0.995 | locus YBR229C, strain ROT2, active compounds read low 0.991 | locus YBR231C, strain swc5, active compounds read low 0.997 | locus YBR279W, strain paf1, active compounds read low 1 | locus YCL011C, strain gbp2, active compounds read low 0.991 | locus YCL016C, strain dcc1, active compounds read low 1 | locus YCL029C, strain bik1, active compounds read low 0.972 | locus YCL069W, strain vba3, active compounds read low 0.994 | locus YCR088W, strain abp1, active compounds read low 1.01 | locus YDL005C, strain med2, active compounds read low 1.02 | locus YDL035C, strain GPR1, active compounds read low 1.01 | locus YDL040C, strain nat1, active compounds read low 0.994 | locus YDL074C, strain BRE1, active compounds read low 1.01 | locus YDL101C, strain DUN1, active compounds read low 0.985 | locus YDL185W, strain tfp1, active compounds read low 0.948 | locus YDL192W, strain arf1, active compounds read low 0.985 | locus YDR001C, strain nth1, active compounds read low 0.997 | locus YDR069C, strain doa4, active compounds read low 1.01 | locus YDR101C, strain arx1, active compounds read low 1.01 | locus YDR137W, strain rgp1, active compounds read low 1.04 | locus YDR159W, strain sac3, active compounds read low 1.01 | locus YDR162C, strain NBP2, active compounds read low 1.01 | locus YDR195W, strain ref2 0.931 | locus YDR297W, strain sur2, active compounds read low 0.998 | locus YDR318W, strain mcm21, active compounds read low 0.979 | locus YDR334W, strain swr1, active compounds read low 1.01 | locus YDR335W, strain msn5, active compounds read low 1 | locus YDR388W, active compounds read low 0.966 | locus YDR392W, strain spt3, active compounds read low 0.994 | locus YDR502C, strain sam2, active compounds read low 0.974 | locus YEL003W, strain gim4, active compounds read low 1 | locus YEL037C, strain rad23, active compounds read low 1 | locus YEL061C, strain CIN8 (second series), active compounds read low 0.993 | locus YEL061C, strain CIN8, active compounds read low 0.996 | locus YER015W, strain faa2, active compounds read low 1 | locus YER016W, strain bim1, active compounds read low 1 | locus YER110C, active compounds read low 0.959 | locus YER111C, strain swi4, active compounds read low 0.994 | locus YER155C, strain BEM2 (second series), active compounds read low 0.994 | locus YER155C, strain BEM2, active compounds read low 1.01 | locus YER167W, strain BCK2, active compounds read low 1.01 | locus YFR010W, strain ubp6, active compounds read low 1 | locus YGL078C, strain dbp3, active compounds read low 0.948 | locus YGL086W, strain mad1, active compounds read low 0.998 | locus YGL167C, strain pmr1, active compounds read low 1.01 | locus YGL173C, strain kem1, active compounds read low 1.01 | locus YGL227W, strain vid30, active compounds read low 0.986 | locus YGL240W, strain doc1, active compounds read low 1.01 | locus YGL248W, strain PDE1, active compounds read low 0.999 | locus YGL253W, strain hxk2, active compounds read low 0.99 | locus YGR135W, strain pre9, active compounds read low 0.958 | locus YGR252W, strain gcn5, active compounds read low 1.01 | locus YHR013C, strain ard1, active compounds read low 0.998 | locus YHR027C, strain rpn1, active compounds read low 0.989 | locus YHR030C, strain SLT2, active compounds read low 0.972 and 1.02 | locus YHR079C, strain IRE1 (second series), active compounds read low 0.983 | locus YHR079C, strain IRE1, active compounds read low 1.01 | locus YHR094C, strain hxt1, active compounds read low 0.973 | locus YHR129C, strain ARP1, active compounds read low 0.998 | locus YHR142W, strain chs7, active compounds read low 0.995 | locus YHR200W, strain rpn10, active compounds read low 0.986 | locus YIL066C, strain RNR3, active compounds read low 1 | locus YIL073C, strain SPO22, active compounds read low 0.937 | locus YIL125W, strain kgd1, active compounds read low 0.982 | locus YIR030C, strain dcg1, active compounds read low 0.991 | locus YJL092W, strain hpr5, active compounds read low 0.993 | locus YJL095W, strain BCK1 (second series), active compounds read low 1.02 | locus YJL095W, strain BCK1, active compounds read low 0.982 and 1.02 | locus YJL115W, strain asf1, active compounds read low 0.986 | locus YJL129C, strain trk1, active compounds read low 1.01 | locus YJL134W, strain LCB3, active compounds read low 0.987 | locus YJL154C, strain vps35, active compounds read low 1 | locus YJL164C, strain tpk1, active compounds read low 1.01 | locus YJL166W, strain qcr8, active compounds read low 1 | locus YJL168C, strain set2, active compounds read low 0.984 | locus YJL187C, strain SWE1 (second series), active compounds read low 0.986 | locus YJL187C, strain SWE1, active compounds read low 1.01 | locus YJR043C, strain POL32, active compounds read low 1.02 | locus YJR066W, strain TOR1, active compounds read low 0.945 | locus YKL009W, strain mrt4, active compounds read low 0.988 | locus YKL068W, active compounds read low 0.97 | locus YKL085W, strain MDH1 (second series), active compounds read low 0.978 | locus YKL085W, strain MDH1, active compounds read low 0.978 | locus YKL160W, strain elf1, active compounds read low 0.992 | locus YKL190W, strain CNB1, active compounds read low 0.992 | locus YKR001C, strain vps1, active compounds read low 0.983 | locus YKR026C, strain gcn3, active compounds read low 1 | locus YKR091W, strain srl3, active compounds read low 1.01 | locus YLL001W, strain dnm1, active compounds read low 1.01 | locus YLL026W, active compounds read low 0.992 | locus YLL041C, strain sdh2, active compounds read low 0.992 | locus YLR027C, strain aat2, active compounds read low 0.985 | locus YLR039C, strain RIC1, active compounds read low 1.01 | locus YLR058C, strain SHM2, active compounds read low 0.973 | locus YLR102C, strain apc9, active compounds read low 0.974 | locus YLR113W, strain HOG1, active compounds read low 0.992 | locus YLR221C, strain rsa3, active compounds read low 1 | locus YLR258W, strain gsy2, active compounds read low 0.994 | locus YLR262C, strain YPT6 (second series), active compounds read low 1.1 | locus YLR262C, strain YPT6, active compounds read low 1.04 | locus YLR268W, strain sec22, active compounds read low 0.999 | locus YLR320W, strain mms22, active compounds read low 1 | locus YLR330W, strain CHS5, active compounds read low 0.993 | locus YLR342W, strain FKS1 (second series), active compounds read low 1.05 | locus YLR342W, strain FKS1, active compounds read low 1.05 | locus YLR357W, strain rsc2, active compounds read low 1 | locus YLR370C, strain arc18, active compounds read low 1.02 | locus YLR371W, strain rom2, active compounds read low 0.978 | locus YLR384C, strain iki3, active compounds read low 1.01 | locus YLR418C, strain cdc73, active compounds read low 0.977 | locus YML016C, strain PPZ1, active compounds read low 1.01 | locus YML032C, strain rad52, active compounds read low 0.964 | locus YML120C, strain ndi1, active compounds read low 0.99 | locus YML124C, strain tub3, active compounds read low 0.98 | locus YMR058W, strain fet3, active compounds read low 0.983 | locus YMR078C, strain ctf18, active compounds read low 0.98 | locus YMR125W, strain sto1, active compounds read low 0.995 | locus YMR129W, active compounds read low 0.997 | locus YMR205C, strain PFK2, active compounds read low 0.997 | locus YMR223W, strain ubp8, active compounds read low 0.994 | locus YMR231W, strain pep5, active compounds read low 0.998 | locus YMR263W, strain SAP30, active compounds read low 0.982 | locus YMR307W, strain GAS1, active compounds read low 1.27 | locus YNL067W, strain RPL9B, active compounds read low 0.974 | locus YNL071W, strain lat1, active compounds read low 1.02 | locus YNL183C, strain NPR1, active compounds read low 0.963 | locus YNL209W, strain ssb2, active compounds read low 1 | locus YNL233W, strain BNI4, active compounds read low 0.99 | locus YNL248C, strain rpa49, active compounds read low 1.01 | locus YNL250W, strain rad50, active compounds read low 0.959 | locus YNL271C, strain bni1, active compounds read low 0.983 | locus YNL298W, strain CLA4, active compounds read low 0.98 | locus YNL307C, strain MCK1, active compounds read low 0.982 | locus YNL322C, strain KRE1 (second series), active compounds read low 0.986 | locus YNL322C, strain KRE1, active compounds read low 1 | locus YNR049C, strain mso1, active compounds read low 1.01 | locus YNR052C, strain pop2, active compounds read low 0.981 | locus YOL012C, strain htz1 0.809 | locus YOL147C, strain pex11, active compounds read low 0.98 | locus YOR001W, strain rrp6, active compounds read low 1.01 | locus YOR061W, strain CKA2, active compounds read low 1 | locus YOR069W, strain VPS5, active compounds read low 0.981 | locus YOR070C, strain gyp1, active compounds read low 1.01 | locus YOR080W, strain dia2, active compounds read low 1.01 | locus YOR083W, strain WHI5, active compounds read low 1 | locus YOR106W, strain vam3, active compounds read low 1.02 | locus YOR136W, strain idh2, active compounds read low 0.983 | locus YOR144C, strain elg1, active compounds read low 0.979 | locus YOR184W, strain ser1, active compounds read low 0.996 | locus YOR231W, strain MKK1, active compounds read low 1 | locus YOR265W, strain rbl2, active compounds read low 0.999 | locus YOR270C, strain vph1, active compounds read low 1.04 | locus YOR290C, strain snf2, active compounds read low 1 | locus YOR316C, strain cot1, active compounds read low 0.959 | locus YPL051W, strain arl3, active compounds read low 0.997 | locus YPL055C, strain LGE1, active compounds read low 1.02 | locus YPL078C, strain atp4, active compounds read low 0.991 | locus YPL106C, strain sse1, active compounds read low 0.995 | locus YPL240C, strain hsp82, active compounds read low 1.01 | locus YPL241C, strain CIN2, active compounds read low 0.989 | locus YPL256C, strain CLN2, active compounds read low 0.983 | locus YPR119W, strain clb2, active compounds read low 0.985 | locus YPR141C, strain kar3, active compounds read low 0.962 | locus YPR163C, strain tif3, active compounds read low 0.954 | locus YPR167C, strain met16, active compounds read low 0.989 | strain wtn01, active compounds read low 0.986
